PubChem BioAssay (NCATS)
Results filed as inconclusive are left out. Unmarked numbers belong to inactive results. Activity calls are given as the source filed them. Calls follow the shape of the dose curve; as a rule, active = well fitted inhibition curve with a large enough effect; inconclusive = small, poorly fitted or top-dose-only effect; inactive = flat fitted curve, though single readings scatter.

What follows are molecules tested against Glutathione peroxidase 1 (Homo sapiens) (UniProt P07203) (assay: Primary qHTS Assay for Inhibitors of Recombinant Selenoprotein Glutathione Peroxidase 1 (GPX1) (AID 1845191; also: nearly all actives have a fitted effect of over 65% in size)). Details: recombinant GPX1, GR-coupled NADPH fluorescence, 15 min; series mostly up to 27.7 µM; activity, negative = inhibition: at the top concentration.
Chain of Glutathione peroxidase 1 (Homo sapiens) (P07203 whole entry, looked up): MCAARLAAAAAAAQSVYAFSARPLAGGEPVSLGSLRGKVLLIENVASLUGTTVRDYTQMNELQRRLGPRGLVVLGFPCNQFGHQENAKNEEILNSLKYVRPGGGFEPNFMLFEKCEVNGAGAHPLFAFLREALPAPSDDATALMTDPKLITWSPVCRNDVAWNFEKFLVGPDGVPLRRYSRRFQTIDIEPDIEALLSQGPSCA
Outline: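 GR-coupled assay: compounds preincubated 30 min at room temperature with GPX1, then reaction started with CHP; final 10 nM GPX1, 1 mM GSH, 0.5 mM CHP, 0.5 mM NADPH, 100 nM GR, 0.01% BSA, pH 7.5 Tris buffer. NADPH fluorescence (340/450 nm) read at 0 and 15 min.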
% is scaled to controls: 0 for no effect and ±100 for the full control effect.

| Compound | outcome | activity, negative = inhibition | Potency |
| --- | --- | --- | --- |
| CC(CCO)CCC1C2(C)CCCC(C)(C)C2CC[C@@]1(C)O (stereo not given in full) | inactive |  |  |
| COc1ccc(C(=O)OC2C3C=COC(OC4OC(CO)C(O)C(O)C4O)C3C3(CO)OC23)cc1OC (stereo not given) |  | 3.8% |  |
| COc1cccc(C)c1C(=O)O[C@@H]1C[C@H](O[C@H]2[C@H](O)C[C@H](O[C@@H]3CCC[C@H]4[C@H]3C=C[C@@H]3CCCC/C=C/[C@H]5C=C(C(=O)O)[C@@H](C)C[C@@]56OC(=O)C(=C6O)OC(=O)[C@@]34C)O[C@@H]2C)O[C@H](C)[C@H]1O |  | -5.26% [at 15.3 µM] |  |
| CC(=O)OCC1=C[C@@H]2OC(=O)C3=CO[C@@H](O[C@@H]4O[C@H](CO)[C@@H](O)[C@H](O)[C@H]4O)[C@H]1[C@@H]32 |  | -4.74% |  |
| O=C(COCC(=O)N1CCN(C(c2ccccc2)c2ccccc2)CC1)Nc1ccc(Cl)cc1C(=O)O |  |  | inactive |
| CC1(C)CC[C@]2(C(=O)O[C@@H]3O[C@H](CO)[C@@H](O)[C@H](O)[C@H]3O)[C@H](O)C[C@]3(C)C(=CCC4[C@@]5(C)CC[C@H](O[C@@H]6OC[C@@H](O)[C@H](O)[C@H]6O)[C@@](C)(C(=O)O)C5CC[C@]43C)[C@@H]2C1 (stereo not given in full) |  | -2.14% [at 15.3 µM] |  |
| C=C1CCC2C(C)(C)CC(O)CC2(C)C1CCC(C)CCOC(=O)CCC(=O)O (stereo not given) |  | -11.9% |  |
| COc1cccc(C(=O)NCCNc2nc3cc(C)cc(C)c3cc2C#N)c1 | inactive [at 48.8 µM] |  |  |
| C=C(CCO)C(=O)OCC1OCC(OC(=O)C(=C)CCO[C@@H]2O[C@H](COC(=O)C(=C)CCO[C@@H]3O[C@H](CO)[C@@H](O)[C@H](O)[C@H]3O)[C@@H](O)[C@H](O)[C@H]2O)C(O)C1O (stereo not given in full) | inactive [at 15.3 µM] |  |  |
| C[C@@H]1C(=O)O[C@H](C)[C@H]1C[C@@H](O)[C@](C)(O)[C@H]1CC[C@@]2(O)C3=CC(=O)[C@@H]4C[C@@H](O)[C@@H](O)C[C@]4(C)C3CC[C@]12C (stereo not given in full) | inactive |  |  |
